Reference: the OligoGym collection

What follows are sequences tested against AWAT2 (assay: pooled miR-30 sensor sort-seq; sequence = guide strand). Settings: shRNA.

Sequence	sensor-assay potency score (higher = more potent)
TCTTGGTGAAGCCACGTCCATA	-1.6
TAGACATTACATATTCTCTGAG	0.0457
TTAGCCACGATCTCCTGGCTTG	-0.416
TAAGAATAAGCACAGTGACAGG	-1.65
TGAGATACCAAACTTGGTCTTA	-0.0616
ATAAGCACAGTGACAGGCCAGT	-0.973
TATTTAGCCACGATCTCCTGGC	-0.00517
ATAATCGCTGTAGTGTTTCCAC	-0.0859
ATATTTAGCCACGATCTCCTGG	-0.175
TTCTTGGGACTATCTCACCAGT	-1.17
TTGAGAGGGAAATAATCGCTGT	-0.0931
TTGACAGCAATCACAGTGGTTG	-0.667

These sequences were tested against B3GNT9 in the same assay as above. Settings: shRNA.

Sequence	sensor-assay potency score (higher = more potent)
TGTAGTACTTGCTAGCCCGCGT	-0.0178
AAAAACGAAGCGCACGTCGGGG	-1.1
TTCACGAACACATCTGCGTCGC	0.331
TAGAAAGTGGATCTCCTTGAGC	-0.561
TAGTACTTGCTAGCCCGCGTGC	-1.22
TCGGGGATGTAGTACTTGCTAG	-1.49
TCGGGTAACTGGAACGCGCGGG	-0.607
AAGTGGATCTCCTTGAGCGTTA	-0.755
TGCACTACAACCAGCTCACGGT	-0.863
TTAGGTTAAAAAAGGTGTCGTC	-0.179
AATTACGTCACCAGCAAGCAGG	-1.35
TTAATGAGCAGTGGAAACCGCC	-0.997

Each sequence was assayed against BABAM1 in the same assay as above. Settings: shRNA.

Sequence	sensor-assay potency score (higher = more potent)
ATCGTCTGCACGTTCTCTGTGA	-0.356
TTCTCTGGACAGTTGACCCTTG	0.0913
TCGATCTTGTGTTTTGTCCGCA	0.0335
TTTCTCTGGACAGTTGACCCTT	0.0375
TTCTGGGAGACATTGAGGGCGT	-0.794
AAACTCGTGGCTTTTGTCGATC	-1.23
TTTGTCCGCACGAACATCTCAA	-0.413
TATCCTTCCAACTCATCTCCTC	0.00157
TTGGCAGTGACATTTCCTCTGA	-0.685
AAACATATCCTTCCAACTCATC	-1.73
TTATCCATGACAAACTAGGAGT	-0.739

What follows are sequences tested against BARX2 in the same assay as above. Settings: shRNA.

Sequence	sensor-assay potency score (higher = more potent)
TTTAAGAACCATTTTCTTCCAT	0.594
TCAATCTCTTCTGATGTGGGGA	0.111
TTAAGAACCATTTTCTTCCATT	-0.688
TGCTTCACAGAGCTCCTCCTGC	-0.821
